# aSyn yeast inh: inhibitors of alpha-synuclein toxicity in yeast; Yeast expressing alpha-synuclein, growth rescue, BacTiter-Glo, 24 h; Potency, µM (top dose mostly 46.1 µM), for inactives: top-dose growth rescue (activation), usual class: activators; actives 0.14% (n = 370,000); note: potency is the fitted concentration of half-maximal effect; % of control where 0% means no effect; nearly all actives have a fitted effect of over 65% in size
#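 Readout is rescue of growth in alpha-synuclein-expressing yeast, so inhibitors of toxicity appear as activators. Growth after 24 hr at 30 deg C in galactose medium is quantified by luminescence.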
# Abeta rescue: restores growth of yeast expressing A-beta42 peptide | Potency, µM (titrated, usually from 46.1 µM), most hits filed as activators | actives 0.063% (n = 410,000) | yeast expressing A-beta42, growth rescue, OD600, 48 h; response scale: 0% DMSO, 100% iron-clioquinol control; note: potency is the fitted concentration of half-maximal effect; nearly all actives have a fitted effect of over 55% in size
#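 Yeast A-beta toxicity model in growth medium with pinned compounds, 48 h at 30 C; growth read as absorbance at 600 nm. Normalized to FeCl3/clioquinol equimolar mix (positive) and DMSO (negative).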
# mIDH1 inhibitor: inhibitors of human mutant IDH1 R132H. actives 0.093% (n = 390,000). O75874. IDH1-R132H enzyme, NADPH consumption, diaphorase/resazurin fluorescence. Potency, µM (highest dose often 76.6 µM), for inactives: top-dose activity change, negative = inhibition, most hits filed as inhibitors; note: potency is the fitted concentration of half-maximal effect; % is set by controls: 0 for no effect and ±100 for the full control effect; nearly all actives have a fitted effect of over 65% in size
# Target sequence (O75874 whole entry R132H, stated change not applied): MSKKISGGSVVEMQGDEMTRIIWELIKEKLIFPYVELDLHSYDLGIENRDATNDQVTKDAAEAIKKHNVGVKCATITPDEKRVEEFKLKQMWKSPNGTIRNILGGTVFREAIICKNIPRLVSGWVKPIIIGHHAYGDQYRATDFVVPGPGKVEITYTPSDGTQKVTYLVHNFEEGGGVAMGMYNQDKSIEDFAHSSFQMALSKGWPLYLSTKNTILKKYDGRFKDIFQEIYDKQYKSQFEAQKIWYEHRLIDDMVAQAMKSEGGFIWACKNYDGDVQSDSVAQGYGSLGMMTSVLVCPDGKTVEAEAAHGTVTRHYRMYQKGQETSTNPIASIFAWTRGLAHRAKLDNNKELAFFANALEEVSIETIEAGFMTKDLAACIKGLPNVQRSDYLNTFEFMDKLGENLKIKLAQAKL
#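 IDH1-R132H (0.5 ug/mL) preincubated 30 min with compound, then NADPH (0.016 mM) and alpha-KG (2 mM) added; 80 min at RT, pH 7.5. Remaining NADPH coupled via diaphorase/resazurin to fluorescence (540/590 nm); concentration-response curves normalized to no-enzyme control.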
# FUS yeast rescue: suppressors of FUS proteinopathy in yeast. S. cerevisiae FUS-expressing, growth rescue, OD600, 24 h. Potency, µM (series often up to 76.6 µM), usual class: activators. actives 0.24% (n = 390,000). AID 1347120;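 note: potency is the fitted concentration of half-maximal effect; plate controls were DMSO vehicle for no effect and reference control for full effect; nearly all actives have a fitted effect of over 55% in size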
#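 FUS-expressing yeast, raffinose-pregrown, induced in 2% galactose minimal medium at OD 0.005; compounds in a dilution series, 24hr at 30C. Growth restoration read as absorbance at 600 nm. CP55940 positive control, DMSO negative.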
# LDHA inh: inhibitors of human lactate dehydrogenase A; P00338; purified LDHA, NADH/diaphorase-resazurin fluorescence; hits give low values; activity change, % (values are at about 110 or 230 µM); actives 0.15% (n = 480,000); AID 1347041; in the data active = activity change below about -30%; inconclusive = mostly about -25% to -30%;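 note: plate controls were DMSO wells for no effect and wells without enzyme for full effect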
#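 Enzyme activity of human lactate dehydrogenase 5 (2 nM; 0.06 mM NADH, 0.2 mM pyruvate, 5 min, RT) is measured via a resazurin/diaphorase fluorescence readout of residual NADH.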
# TDP-43 yeast inh: inhibitors of TDP-43 toxicity in yeast; Potency, µM (highest dose often 46.1 µM), inactives show top-dose growth rescue (activation), most hits filed as activators; TDP-43 expressing yeast growth rescue, BacTiter-Glo, 24 h; AID 652104; actives 1.8% (n = 410,000); note: potency is the fitted concentration of half-maximal effect; % of control where 0% means no effect; nearly all actives have a fitted effect of over 50% in size
#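 Cell-based yeast growth screen: TDP-43 expression induced in galactose, inoculum OD600=0.02 after raffinose pregrowth to mid-log. Read-out BacTiter-Glo luminescence at 24 hr, 30 deg C; inhibition of toxicity seen as signal increase.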
# Active calls of the source: *; i = inactive; ? = inconclusive; · = no result given. Rows were chosen to be rich in hits. Some 2% of all compounds tested hit in one or more screens of this group. Unless noted, calls come from the whole dose curve; as a rule, active = well fitted curve in the direction sought with a large enough effect; inconclusive = small, poorly fitted or top-dose-only effect, or another doubt; inactive = no such curve, though single readings can be large; an effect the other way counts as inactive or inconclusive.
SMILES,aSyn yeast inh,Abeta rescue,mIDH1 inhibitor,FUS yeast rescue,LDHA inh,TDP-43 yeast inh
CC1Cc2nc(SCC(=O)NCC3CCCO3)n(-c3ccccc3)c(=O)c2S1 (configuration not stated),22µM*,i,15%,i,-1,-2%
N#Cc1ccc(CSc2ccccc2C(=O)Nc2ccc3c(c2)OCCCO3)cc1,·,·,·,·,8,·
COc1ccc2ccccc2c1C=C(C#N)c1ccccn1,·,·,·,·,-3,·
O=C(CCC1N=C2c3ccccc3N=C(SCc3ccc(Cl)cc3)N2C1=O)NCCc1ccccc1 (configuration not stated),·,i,2%,32µM*,-2,15%
N#Cc1ccc(NCCNc2cccc3ccccc23)nc1,·,·,·,·,74,·
COc1ccccc1NC(=O)Nc1nc(CC(=O)N2CCN(c3ccccc3)CC2)cs1,4.5µM*,i,-3%,?,-2,0%
O=C(Nc1nc2c(Cl)cccc2s1)C1CC1,-1%,i,-4%,i,0,19%
Cc1ccc(SCCNC(=S)Nc2cccc(Cl)c2C)cc1,·,·,·,·,7,·
Cc1ccc2[nH]c3c(c2c1)CCCC3C(N)=O (configuration not stated),-2%,i,2%,·,14,0%
N#Cc1nc(-c2cccc3ccccc23)oc1NCC(c1cccs1)N1CCOCC1 (configuration not stated),·,·,·,·,12,·
COc1ccc(OC)c(/C=C/C(=O)N2CCCc3ccccc32)c1,12%,i,2%,i,-3,?
C[C@@H]1CC2[C@@H]3CC[C@H]4CC(=O)CC[C@]4(C)C3=CC[C@]2(C)[C@@]1(O)C(=O)CO (some centres not stated),15%,i,-1%,i,-3,10µM*
CN(Cc1ccccc1)C(=S)NC(=O)c1ccc(-c2ccccc2)cc1,9%,i,3%,i,-2,2%
COC(=O)C1=C(C)NC(C)=C([N+](=O)[O-])[C@H]1c1ccccc1C(F)(F)F,1%,·,·,·,7,·
CN(C)c1nc(F)c(F)c(S(=O)(=O)c2ccccc2)c1F,2%,i,5%,i,2,14µM*
CN(C1CCCCC1)S(=O)(=O)c1ccc(SCC(=O)C(C)(C)C)nc1,?,i,-3%,i,-2,20µM*
Cc1c(CC(=O)N2CCN(C(=O)C3COc4ccccc4O3)CC2)c(=O)oc2cc(O)cc(O)c12 (configuration not stated),-18%,i,14%,18µM*,4,-7%
C[C@H](CO)N1C[C@H](C)[C@@H](CN(C)S(=O)(=O)c2cccc(F)c2)OCc2cn(nn2)CCCC1=O,-3%,i,-11%,i,-34*,23%
CCOC(=O)c1nnsc1-c1ccc(-c2snnc2C(=O)OCC)cc1,-2%,i,-12%,i,-6,0%
Cc1nc(NC(=O)Cc2c(C)nn(C)c2C)sc1-c1ccccc1,·,·,·,·,-1,·
CC1(Cc2cccc(C(F)(F)F)c2)C(=O)Nc2c(Cl)cccc21 (configuration not stated),22µM*,i,·,i,1,0%
COC(=O)[C@]12CCCCC=C1N(CCC1=CCCCC1)C(=O)[C@H](CC(=O)NCc1cccc(C(F)(F)F)c1)C2,22%,i,·,i,0,4%
O=C(Cc1ccc(F)cc1)Nc1nccs1,-10%,i,4%,i,-4,9%
O=C(N/N=C/c1cccc2cccnc12)c1ccccc1O,22µM*,?,10%,i,7,-14%
COc1ccc(Cl)c2sc(NC(=O)C3=COCCO3)nc12,-1%,i,-6%,i,-1,-11%
SMILES,aSyn yeast inh,Abeta rescue,mIDH1 inhibitor,FUS yeast rescue,LDHA inh,TDP-43 yeast inh
O=C(Nc1ccccc1Cl)c1cc(C2CCCN(C(=O)C3CCCCC3)C2)on1 (configuration not stated),14%,i,·,i,-2,16µM*
Cc1cc(Nc2ccccc2)n(-c2nc3ccccc3[nH]2)n1,10%,i,-2%,i,-2,16µM*
CC1CCCc2sc(N)c(C#N)c21 (configuration not stated),·,·,·,·,0,·
COc1ccc(C(O)c2nc(-c3ccc(F)cc3OC)cs2)cc1 (configuration not stated),0%,?,·,i,1,22µM*
Cc1cccc(C(=O)NC(=S)NNC(=O)COc2ccc(Cl)cc2)c1,?,i,-5%,i,-5,?
CSc1nc2ccc(NS(=O)(=O)c3c(Cl)cccc3Cl)cc2s1,24%,i,0%,·,17,10µM*
O=C1c2ccsc2SCCN1Cc1ccc(F)cc1,?,i,11%,i,-8,?
CC(C)N(C(=O)CSc1nc2ccc(Cl)cc2[nH]1)c1ccccc1,·,i,·,i,4,35µM*
Cc1cccc(NC(=O)c2cc([N+](=O)[O-])ccc2Cl)c1O,-3%,i,8%,i,-3,22µM*
COc1cc(F)ccc1-c1csc(C(O)c2ccc(F)cc2)n1 (configuration not stated),0%,?,·,i,-5,?
COCCCNc1nc2ccccc2nc1NS(=O)(=O)c1cccc(C)c1,-5%,i,1%,i,-6,14µM*
CC(=O)c1cccc(Nc2nc(-c3cccc(C)c3)nc3ccccc23)c1,·,i,3%,?,8,16µM*
Cc1ccc(/C=C/C(=O)NC2CCc3ccccc32)o1 (configuration not stated),·,·,·,·,3,·
O=C(/C=C/c1c(Cl)cccc1Cl)c1ccc(O)cc1,·,·,·,·,0,·
O=S(=O)(c1cc(Cl)ccc1Cl)N1CCCCC1,10%,i,-4%,i,-4,16µM*
C[C@H]([C@@H](N)C(=O)N[C@@H](C(=O)O)[C@@H]1O[C@H](n2ccc(=O)[nH]c2=O)[C@@H](O)[C@H]1O)[C@@H](O)c1ccc(O)cn1,0%,?,0%,i,-6,4.5µM*
O=C(CSc1nc2ccccc2[nH]1)c1ccccc1F,0%,i,19%,i,-4,-4%
CC(=O)N1CCc2c(sc3c2c(=O)n(-c2cccc(Cl)c2)c(=O)n3Cc2ccc(F)cc2Cl)C1,·,i,-18%,i,3,11µM*
COc1ccc(C(C)(NC(C)=O)c2nc(-c3ccc(F)c(Cl)c3)cs2)cc1 (configuration not stated),7%,i,·,?,-3,35µM*
O=C(c1ccc(-c2ccc(Cl)cc2)o1)N1CCN(c2ccc([N+](=O)[O-])cc2Cl)CC1,?,i,9%,i,-6,-19%
Cc1ccc(-c2cc(=O)c3cc(NC(=O)c4ccco4)ccc3o2)cc1,·,·,·,·,2,·
Cc1cc(Nc2nc(Cl)c(Cl)cc2Cl)n(-c2ccccc2)n1,0%,i,12%,·,7,18µM*
COc1ccccc1Cc1c(-c2ccc(OC)c(OC)c2)nc2c(C)cc(Br)cn12,1%,i,·,?,-1,18µM*
COc1ccc(CC(=O)Nc2c(C(N)=O)oc3ccccc23)cc1OC,6%,i,-5%,i,1,-5%
Cn1ncc2c(N3CCN(c4ccccc4)CC3)nc(N3CCOCC3)nc21,·,·,·,·,2,·
Cc1ccc(S(=O)(=O)CCC(=O)OCc2ccc(Cl)cc2)cc1,13%,i,5%,·,-2,25µM*

# Source: PubChem BioAssay
